One assay addresses CCDC56. Briefly: pooled miR-30 sensor sort-seq; sequence = guide strand. To be noted: shRNA.
Turning to TTGCCAGAGCTCGGGCTCGGGC, the sensor-assay potency score (higher = more potent) is -1.79.
TCATCTAGGAAACGCTCCTGGG: the sensor-assay potency score (higher = more potent) was -1.24.
As to TAGAATCCAGAGGGTCACCAGC, the sensor-assay potency score (higher = more potent) was -1.25.
Sequence ACCATAAATAGCCAACACCAGG came in with a sensor-assay potency score (higher = more potent) of -2.43.
Still for that read-out and setting: in the case of TAAATAGCCAACACCAGGGCCC it was 0.333; in that of TAGCTCATCTAGGAAACGCTCC, -0.33.
On the same count and under the same terms, in the case of TCGTCTTCTAGCTCATCTAGGA it was -0.614; in that of ATCTAGGAAACGCTCCTGGGAA, -1.12; in that of TCGAGTAGAAGGTGTAACCATA, -1.07.
The sequence TTGCTCGGGTGTCAGCTTCTCC displayed a sensor-assay potency score (higher = more potent) of -1.07.

The target in the next assay is CCDC72. Described as above. To be noted: shRNA.
Consider TCTGCTTGAAAGCCTTATCTTC, for which the sensor-assay potency score (higher = more potent) was -0.819.
In the case of TTATTCTTAAATGTACAACAGC, the sensor-assay potency score (higher = more potent) is -0.855.
Take TTTGTTTCTGCTTGAAAGCCTT: the sensor-assay potency score (higher = more potent) was -0.585.
TTATCTTCCTCGTCCATCTCCT displayed a sensor-assay potency score (higher = more potent) of 0.315.
TTCCTCGTCCATCTCCTTGGCC had a sensor-assay potency score (higher = more potent) of -0.547.
Regarding TTGTTTCTGCTTGAAAGCCTTA, the sensor-assay potency score (higher = more potent) was -0.0976.
Sequence ATCTTCCTCGTCCATCTCCTTG showed a sensor-assay potency score (higher = more potent) of -1.81.
The same measure, in the same setting: for TCTTCCTCGTCCATCTCCTTGG the value was -0.456; for TTCAGTGGCTTCTTCTTGCCAC, 0.0626; for TTAAATGTACAACAGCTCCAAG, -1.04.

The target of a further assay is CCDC77. Described as above. To be noted: shRNA.
TTGCAAAATACCTTCTTCCTAA displayed a sensor-assay potency score (higher = more potent) of -0.254.
Same read-out and setting: for TTTGGTGCTCTCATAGAGCAGT the value was -0.0472.
TTAATATCTGTCTTAAAGCCTT returned a sensor-assay potency score (higher = more potent) of -0.792.
Regarding TAGCTCTTTGATTTTGTTCTGA, the sensor-assay potency score (higher = more potent) turned out to be 0.252.
For the sequence TTTCTTCTTACACTGCACCCTA, the sensor-assay potency score (higher = more potent) is -0.0389.
As for TTTCTTGTCTTCTAGCTCCCTG, the sensor-assay potency score (higher = more potent) is -0.0804.
Consider TTATCTTTTTCAAGCATCCATG, for which the sensor-assay potency score (higher = more potent) is -1.19.
In turn, TTTCGTTTGAGTCTCTAGCGCC displayed a sensor-assay potency score (higher = more potent) of -0.231.
TTCTTGTCTTCTAGCTCCCTGA showed a sensor-assay potency score (higher = more potent) of -1.06.
Same read-out and setting: in the case of TATGCTGTCCTTCACAAGCTTC it was -1.33; in that of TAATATATTCACTTTGAGCATG, -0.91; in that of TTTTTCTCTTGTACTAACTTAT, -0.944.

The next assay addresses CCL13. The description is as above. To be noted: shRNA.
With TAACACATAGTACATTTTGAAT, the sensor-assay potency score (higher = more potent) is -1.62.
TTTCATATAATTCTGGACCCAC registered a sensor-assay potency score (higher = more potent) of 0.0997.
For TCTGAAGATGACAGCCTTCTGG, the sensor-assay potency score (higher = more potent) is -0.807.
In turn, AAGGAGATCTTCTTACTGCTAA had a sensor-assay potency score (higher = more potent) of -0.229.
The same measure, in the same setting: in the case of TGAAGCAGCAAGTAGATGGGAC it was -0.203; in that of TTACTTAACACATAGTACATTT, -1.04; in that of TATAATTCTGGACCCACTTCTC, -0.771.
In the case of ATTCTGGACCCACTTCTCCTTT, the sensor-assay potency score (higher = more potent) was -1.22.

The record behind these values is the OligoGym collection.
Further: reference of the scale not given here.
